Test results reported in PubChem BioAssay AID1159580 (chemical genetic matrix, 2015).
“And” between values parts separate entries of the source, which are not always exact repeats. Equal entries are not always repeated. About 2,000 (36%) of roughly 5,500 compounds were called active. About 18% were inconclusive and are not listed. No stated cut-off is given here; in the data, active means normalized growth mostly below about 0.91 (no sharp cut-off); inconclusive means no clear call, values can overlap the other calls; inactive means mostly above about 0.92. Some of the results follow.

Experiment: chemical genetic growth profiling, strain panel (AID 1159580);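 further: tested at 20 µM; growth read once vehicle control cultures reached saturation at 30 °C; 1 = growth at the plate median or of vehicle wells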
Settings: S. cerevisiae deletion strains, growth OD

Measured: normalized growth

CCN(CC)C(=O)c1cccc(C)c1
inactive: locus YAL013W, strain DEP1, stronger effect = lower value 1 | locus YAL021C, strain ccr4, stronger effect = lower value 1.03 | locus YAL026C, strain drs2, stronger effect = lower value 1.03 | locus YAL030W, strain snc1, stronger effect = lower value 1.04 | locus YBL061C, strain skt5, stronger effect = lower value 1.04 | locus YBR009C, strain hhf1, stronger effect = lower value 1.01 | locus YBR021W, strain FUR4, stronger effect = lower value 1.01 | locus YBR023C, strain chs3, stronger effect = lower value 1.03 | locus YBR171W, strain sec66, stronger effect = lower value 1.04 | locus YBR229C, strain ROT2, stronger effect = lower value 1.01 | locus YBR231C, strain swc5, stronger effect = lower value 1.05 | locus YBR279W, strain paf1, stronger effect = lower value 1.02 | locus YCL011C, strain gbp2, stronger effect = lower value 1.02 | locus YCL016C, strain dcc1, stronger effect = lower value 1.03 | locus YCL029C, strain bik1, stronger effect = lower value 0.992 | locus YCL069W, strain vba3, stronger effect = lower value 1.04 | locus YCR088W, strain abp1, stronger effect = lower value 1.04 | locus YDL005C, strain med2, stronger effect = lower value 1.03 | locus YDL035C, strain GPR1, stronger effect = lower value 1 | locus YDL040C, strain nat1, stronger effect = lower value 1.03 | locus YDL074C, strain BRE1, stronger effect = lower value 1.02 | locus YDL101C, strain DUN1, stronger effect = lower value 0.999 | locus YDL134C, strain PPH21, stronger effect = lower value 1.01 | locus YDL185W, strain tfp1, stronger effect = lower value 0.957 | locus YDL192W, strain arf1, stronger effect = lower value 0.996 | locus YDR001C, strain nth1, stronger effect = lower value 1.03 | locus YDR069C, strain doa4, stronger effect = lower value 1.02 | locus YDR101C, strain arx1, stronger effect = lower value 1 | locus YDR137W, strain rgp1, stronger effect = lower value 1.04 | locus YDR150W, strain NUM1, stronger effect = lower value 0.981 | locus YDR159W, strain sac3, stronger effect = lower value 1.05 | locus YDR162C, strain NBP2, stronger effect = lower value 0.972 | locus YDR195W, strain ref2 1.11 | locus YDR297W, strain sur2, stronger effect = lower value 1.03 | locus YDR318W, strain mcm21, stronger effect = lower value 1 | locus YDR334W, strain swr1, stronger effect = lower value 1.03 | locus YDR335W, strain msn5, stronger effect = lower value 1.03 | locus YDR388W, stronger effect = lower value 1.01 | locus YDR392W, strain spt3, stronger effect = lower value 1.05 | locus YDR502C, strain sam2, stronger effect = lower value 0.994 | locus YEL003W, strain gim4, stronger effect = lower value 1.02 | locus YEL037C, strain rad23, stronger effect = lower value 1.04 | locus YEL061C, strain CIN8 (second series), stronger effect = lower value 1.02 | locus YEL061C, strain CIN8, stronger effect = lower value 1.01 | locus YER015W, strain faa2, stronger effect = lower value 1.03 | locus YER016W, strain bim1, stronger effect = lower value 1.02 | locus YER110C, stronger effect = lower value 1.01 | locus YER111C, strain swi4, stronger effect = lower value 1.05 | locus YER155C, strain BEM2 (second series), stronger effect = lower value 1.07 | locus YER155C, strain BEM2, stronger effect = lower value 1.01 | locus YER167W, strain BCK2, stronger effect = lower value 1.03 | locus YFR010W, strain ubp6, stronger effect = lower value 1.03 | locus YGL078C, strain dbp3, stronger effect = lower value 0.997 | locus YGL086W, strain mad1, stronger effect = lower value 1 | locus YGL167C, strain pmr1, stronger effect = lower value 1.03 | locus YGL173C, strain kem1, stronger effect = lower value 1.01 | locus YGL227W, strain vid30, stronger effect = lower value 1.04 | locus YGL240W, strain doc1, stronger effect = lower value 1.03 | locus YGL248W, strain PDE1, stronger effect = lower value 1.01 | locus YGL253W, strain hxk2, stronger effect = lower value 1.02 | locus YGR078C, strain PAC10, stronger effect = lower value 0.98 | locus YGR135W, strain pre9, stronger effect = lower value 0.982 | locus YGR229C, strain SMI1, stronger effect = lower value 1.01 | locus YGR252W, strain gcn5, stronger effect = lower value 0.98 | locus YHR013C, strain ard1, stronger effect = lower value 1.1 | locus YHR027C, strain rpn1, stronger effect = lower value 1.02 | locus YHR030C, strain SLT2, stronger effect = lower value 1.01 and 0.932 | locus YHR079C, strain IRE1 (second series), stronger effect = lower value 1 | locus YHR079C, strain IRE1, stronger effect = lower value 0.977 | locus YHR094C, strain hxt1, stronger effect = lower value 0.997 | locus YHR129C, strain ARP1, stronger effect = lower value 1.02 | locus YHR142W, strain chs7, stronger effect = lower value 1.02 | locus YHR200W, strain rpn10, stronger effect = lower value 0.998 | locus YIL066C, strain RNR3, stronger effect = lower value 0.998 | locus YIL073C, strain SPO22, stronger effect = lower value 0.97 | locus YIL125W, strain kgd1, stronger effect = lower value 1 | locus YIR030C, strain dcg1, stronger effect = lower value 0.996 | locus YJL092W, strain hpr5, stronger effect = lower value 1.03 | locus YJL095W, strain BCK1 (second series), stronger effect = lower value 1.04 | locus YJL095W, strain BCK1, stronger effect = lower value 1.04 and 0.974 | locus YJL115W, strain asf1, stronger effect = lower value 1.06 | locus YJL129C, strain trk1, stronger effect = lower value 1.08 | locus YJL134W, strain LCB3, stronger effect = lower value 1 | locus YJL154C, strain vps35, stronger effect = lower value 1.03 | locus YJL164C, strain tpk1, stronger effect = lower value 1.02 | locus YJL166W, strain qcr8, stronger effect = lower value 1.02 | locus YJL168C, strain set2, stronger effect = lower value 1 | locus YJL187C, strain SWE1 (second series), stronger effect = lower value 0.994 | locus YJR043C, strain POL32, stronger effect = lower value 0.999 | locus YJR066W, strain TOR1, stronger effect = lower value 0.942 | locus YJR075W, strain HOC1, stronger effect = lower value 1.02
